In PubChem BioAssay (EPA / NIEHS):
Where “and” joins values, the source holds several entries; their conditions need not be identical. Identical values can stand only once. The source holds several records for some structures; these can differ, active in one and inactive in another. Calls of active or inactive are those of the source. The calls were made as follows: active = hit-call score of the fitted dose curve at least 0.9, where 1 is the maximum; inactive = score below 0.9.

Tests used:
[1] = read-out: Macrophage colony-stimulating factor (MCSF), CSF1 (gene 1435); test: BSK_hDFCGF_MCSF: BioMAP Diversity Plus: hDFCGF Assay for Macrophage colony-stimulating factor (MCSF) Biomarker Activity (AID 2283060); settings: primary human foreskin fibroblasts; actives raise or lower the signal
Method in brief: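 Human foreskin primary fibroblasts were treated with test chemical for 24 h, and M-CSF was then measured by ELISA. Data were fitted bidirectionally against DMSO as the negative control and activity baseline.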

[2] = BSK_hDFCGF_SRB: Viability Assessment in the BioMAP Diversity Plus: hDFCGF Assay (AID 2283061); settings: primary human foreskin fibroblasts;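 also: cells exposed to compound for 24 h before the read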
Method in brief: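 Human foreskin primary fibroblasts were treated with compound and assessed 24 h after dosing. Total protein was measured by sulforhodamine B staining (0.1% SRB after 10% TCA fixation, 560 nm read) as a cytotoxicity marker, with bidirectional fitting against DMSO baseline.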

[3] = read-out: TIMP metallopeptidase inhibitor 1 (TIMP1), TIMP1 (gene 7076); test: BSK_hDFCGF_TIMP1: BioMAP Diversity Plus: hDFCGF Assay for TIMP metallopeptidase inhibitor 1 (TIMP1) Biomarker Activity (AID 2283062); settings: primary human foreskin fibroblasts; actives raise or lower the signal
Method in brief: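 Primary human foreskin fibroblasts in the hDFCGF system were dosed with compound for 24 h, then TIMP-1 was measured by ELISA. Activity was fitted bidirectionally relative to DMSO control; parallel SRB staining assessed cytotoxicity.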

[4] = read-out: Monokine induced gamma interferon (MIG), CXCL9 (gene 4283); test: BSK_hDFCGF_MIG: BioMAP Diversity Plus: hDFCGF Assay for Monokine induced gamma interferon (MIG) Biomarker Activity (AID 2283063); settings: primary human foreskin fibroblasts; actives raise or lower the signal
Method in brief: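 ELISA read-out of MIG from primary human dermal fibroblasts 24 h post-dosing. Gain or loss of signal fitted bidirectionally, DMSO as baseline.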

[5] = read-out: Matrix Metallopeptidase 1 (MMP1), MMP1 (gene 4312); test: BSK_hDFCGF_MMP1: BioMAP Diversity Plus: hDFCGF Assay for Matrix Metallopeptidase 1 (MMP1) Biomarker Activity (AID 2283064); settings: primary human foreskin fibroblasts; actives raise or lower the signal
Method in brief: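 Primary human foreskin fibroblasts exposed to chemicals for 24 h; MMP1 measured by ELISA. Cytotoxicity tracked by SRB staining in parallel cultures; bidirectional fit relative to DMSO.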

[6] = read-out: Vascular cell adhesion molecule 1 (VCAM1), VCAM1 (gene 7412); test: BSK_hDFCGF_VCAM1: BioMAP Diversity Plus: hDFCGF Assay for Vascular cell adhesion molecule 1 (VCAM1) Biomarker Activity (AID 2283065); settings: primary human foreskin fibroblasts; actives raise or lower the signal;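 as to AC50: VCAM-1 protein level quantified by ELISA after 24 h chemical exposure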
Method in brief: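 Primary human foreskin fibroblasts (hDFCGF system) were dosed with chemical and VCAM-1 was measured by ELISA 24 h later. Bidirectional curve fitting used DMSO as negative control and activity baseline.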

[7] = read-out: Plasminogen activator inhibitor-1 (PAI1), SERPINE1 (gene 5054); test: BSK_hDFCGF_PAI1: BioMAP Diversity Plus: hDFCGF Assay for Plasminogen activator inhibitor-1 (PAI1) Biomarker Activity (AID 2283066); settings: primary human foreskin fibroblasts; actives raise or lower the signal
Method in brief: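 Primary dermal fibroblasts (human foreskin), hDFCGF system; compound 24 h; PAI-1 by ELISA; bidirectional fit vs DMSO control.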

[8] = read-out: Intercellular Adhesion Molecule 1 (ICAM1), ICAM1 (gene 3383); test: BSK_KF3CT_ICAM1: BioMAP Diversity Plus: KF3CT Assay for Intercellular Adhesion Molecule 1 (ICAM1) Biomarker Activity (AID 2283067); settings: primary human keratinocytes with fibroblasts; actives raise or lower the signal
Method in brief: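 Human keratinocyte plus foreskin fibroblast primary co-culture was exposed to chemical for 24 h. ICAM-1 was then quantified by ELISA, and the data were fit bidirectionally against DMSO as the negative control and baseline.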

[9] = read-out: Interferon-gamma inducible Protein 10 (IP10), CXCL10 (gene 3627); test: BSK_KF3CT_IP10: BioMAP Diversity Plus: KF3CT Assay for Interferon-gamma inducible Protein 10 (IP10) Biomarker Activity (AID 2283068); settings: primary human keratinocytes with fibroblasts; actives raise or lower the signal
Method in brief: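 Human keratinocyte plus foreskin fibroblast primary co-culture exposed to test chemical for 24 h; IP-10 measured by ELISA. Concentration-response fitted bidirectionally against DMSO control as baseline.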

[10] = BSK_KF3CT_SRB: Viability Assessment in the BioMAP Diversity Plus: KF3CT Assay (AID 2283069); settings: primary human keratinocytes with fibroblasts;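 also: fitted for both signal gain and loss against DMSO baseline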
Method in brief: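 Human keratinocyte and foreskin fibroblast co-culture exposed to chemical for 24 h. Total protein measured in parallel cultures by 0.1% sulforhodamine B staining after 10% TCA fixation, read at 560 nm; bidirectional fit relative to DMSO.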

Measured: AC50

CCc1ccc(C(c2ccc(CC)cc2)C(Cl)Cl)cc1
inactive: [8]
active: [1] 26 µM | [2] 13.8 µM | [3] 20 µM | [4] 31.8 µM | [5] 30.1 µM | [6] 14.2 µM | [7] 12.3 µM | [9] 13.6 µM | [10] 29.2 µM

FC(F)(F)C(F)(F)C(F)(F)C(F)(F)C(F)(F)C(F)(F)C(F)(F)C(F)(F)F
inactive: [1] | [2] | [3] | [4] | [5] | [6] | [7] | [8] | [9] | [10]

O=C(O)C(F)(F)C(F)(F)C(F)(F)C(F)(F)C(F)(F)C(F)(F)C(F)(F)C(F)(F)C(F)(F)C(F)(F)C(F)(F)C(F)(F)F
active: [1] 6.46 µM | [2] 6.27 µM | [4] 2.35 µM and 1.17 µM | [5] 1.6 µM | [6] 4.75 µM and 1.14 µM | [9] 22.5 µM
inactive: [1] | [2] | [3] | [5] | [7] | [8] | [9] | [10]

CCN(CC)c1ccc2c(C)cc(=O)oc2c1
active: [6] 30.5 µM
inactive: [1] | [2] | [3] | [4] | [5] | [7] | [8] | [9] | [10]

OCC(F)(F)C(F)(F)C(F)(F)C(F)F
active: [7] 1.98 µM
inactive: [1] | [2] | [3] | [4] | [5] | [6] | [7] | [8] | [9] | [10]

C=C(C)C(=O)OCC(F)(F)C(F)(F)C(F)(F)C(F)(F)C(F)(F)C(F)(F)C(F)(F)F
inactive: [1] | [2] | [3] | [4] | [5] | [6] | [7] | [8] | [9] | [10]
active: [2] 1.4 µM

FC(F)(F)C(F)(F)C(F)(F)C(F)(F)C(F)(F)C(F)(F)C(F)(F)Br
inactive: [1] | [2] | [3] | [4] | [5] | [6] | [7] | [8] | [9] | [10]

OCC(F)(F)C(F)(F)C(F)(F)C(F)(F)C(F)(F)C(F)(F)F
inactive: [2] | [3] | [4] | [5] | [7] | [8] | [9] | [10]
active: [1] 48.6 µM and 49.4 µM | [2] 45.4 µM | [5] 49.3 µM | [6] 54.6 µM and 46 µM | [7] 47.6 µM

FC(F)(F)C(F)(F)C(F)(F)C(F)(F)CCI
active: [4] 49.3 µM
inactive: [1] | [2] | [3] | [4] | [5] | [6] | [7] | [8] | [9] | [10]

FC(F)(F)C(F)(F)C(F)(F)C(F)(F)C(F)(F)CCI
inactive: [1] | [2] | [3] | [4] | [5] | [7] | [8] | [9] | [10]
active: [1] 23.4 µM | [4] 30 µM | [5] 8.91 µM | [6] 38.6 µM and 32.6 µM

C=C(C)C(=O)OCC(F)(F)C(F)(F)C(F)(F)F
inactive: [1] | [2] | [3] | [4] | [5] | [6] | [7] | [8] | [9] | [10]

O=C(O)C(F)(F)C(F)(F)C(F)(F)C(F)(F)C(F)(F)C(F)(F)C(F)(F)C(F)(F)Cl
inactive: [3]
active: [1] 30 µM and 46.9 µM | [2] 47.7 µM and 49.2 µM | [3] 30 µM | [4] 21.4 µM and 34.1 µM | [5] 1.31 µM and 12.3 µM | [6] 46.8 µM and 30 µM | [7] 47.7 µM and 46.5 µM | [8] 32 µM and 25.1 µM | [9] 45 µM and 45.9 µM | [10] 41.7 µM and 49.7 µM

OCC(F)(F)C(F)(F)C(F)(F)F
inactive: [1] | [2] | [3] | [4] | [5] | [6] | [7] | [8] | [9] | [10]

COC(=O)CCC(F)(F)C(F)(F)C(F)(F)C(F)(F)F
active: [2] 30 µM
inactive: [1] | [2] | [3] | [4] | [5] | [6] | [7] | [8] | [9] | [10]

CO[Si](OC)(c1ccccc1)c1ccccc1
inactive: [3] | [4] | [5] | [6] | [7] | [8] | [9]
active: [1] 32.5 µM | [2] 36 µM | [10] 32.6 µM
